Source: PubChem BioAssay
USP1-UAF1 inh: inhibitors of human USP1/UAF1 deubiquitinase. recombinant USP1/UAF1, Ub-Rhodamine cleavage fluorescence. 390,000 compounds, 0.23% hits. AID 743255. O94782. Potency, µM (highest dose often 57.1 µM), without a hit: top-dose activity change, negative = inhibition, most hits filed as inhibitors; further: potency means the concentration at half of the fitted maximal effect; nearly all actives have a fitted effect of over 60% in size
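High-throughput fluorogenic screen: 1nM USP1/UAF1 complex, Ub-Rho substrate 150nM final, 50mM HEPES pH 7.8 with 0.5mM EDTA, 0.1 mg/ml BSA, 1mM TCEP and 0.01% Tween-20.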
VDR inhibitor: inhibitors of human vitamin D receptor | P11473 | VDR-SRC2-3 peptide fluorescence polarization, 2 h | Potency, µM, inactives show max response, negative = inhibition, actives largely listed as inhibitors | 400,000 compounds, 0.93% hits; further: potency means the concentration at half of the fitted maximal effect
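Two reagent solutions held at 4 deg C in the dark were dispensed, compounds pinned at 23 nl, and the mixture incubated 2 h at room temperature. Read-out: fluorescence polarization of VDR–SRC2-3 peptide binding.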
PLK1 PBD inh: blocks phosphopeptide binding to human PLK1 polo-box domain; P53350; Potency, µM, for the others: max response, negative = inhibition, hits mostly inhibitors; 360,000 compounds, 2.8% hits; Plk1 PBD binding of FITC phosphopeptide, fluorescence polarization; further: potency means the concentration at half of the fitted maximal effect; series mostly up to about 57 µM; nearly all actives have a fitted effect of over 65% in size
USP2a inh: inhibitors of human ubiquitin-specific protease USP2a; O75604; USP2 core, Ub-CHOP2 coupled fluorogenic reporter, 485/531; Potency, µM (series often up to 38.3 µM), without a hit: at the top dose activity change, negative = inhibition, hits mostly inhibitors; 330,000 compounds, 0.01% hits;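 further: potency means the concentration at half of the fitted maximal effect; plate controls were DMSO wells for no effect and full inhibition by NEM control for full effect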
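Deubiquitinase activity read as fluorescence (485/531 nm) after Ub-CHOP2 cleavage activates the enterokinase reporter on its substrate; USP2 core 10nM, Ub-CHOP2 and substrate 25nM each, 30min compound preincubation then 60min RT; data normalized to NEM, curves fitted.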
GALK inh: galactokinase (human) inhibition; 270,000 compounds, 0.007% hits; Purified GALK, Kinase-Glo residual ATP luminescence; P51570; Potency, µM (series often up to 57.5 µM), for the others: at the top dose activity change, negative = inhibition, actives largely listed as inhibitors; further: potency means the concentration at half of the fitted maximal effect
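Galactose (100 uM) and ATP (35 uM) were turned over by 5 nM GALK for 1 h at RT. Kinase-Glo Plus then converted the remaining ATP into a luminescent signal.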
Coupling enz: coupling enzyme interference in Giardia aldolase counter-screen; AID 2472; activity change, negative = inhibition, % at 58.2 µM, hits read low; 290,000 compounds, 0.67% hits; coupling enzyme system counterscreen, AmpLite Red fluorescence; in the data active means activity change below about -30%
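Coupling enzymes only (glyceraldehyde-3-phosphate) + compound, at 57.5 uM final, 10 min RT; add substrate/coupling/AmpLite Red mix, 20 min RT; fluorescence ex 525/em 598 nm. Actives flag coupling-system interference.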
The depositor's hits bear a star. An excerpt weighted towards active compounds, which were near 3.2% of everything screened. Unless noted, the call rests on the fitted dose curve; in most records, active means well fitted curve in the direction sought with a large enough effect; inconclusive means small, poorly fitted or top-dose-only effect, or another doubt; inactive means no such curve, though single readings can be large; an effect the other way counts as inactive or inconclusive. Unless noted, on the % scale 0 is the no-effect control and ±100 the full control effect.

Cc1cc(C)c(NC(=O)OCCN2CCOCC2)c(C)c1 was read as USP1-UAF1 inh -11%, VDR inhibitor -20%, PLK1 PBD inh 2.7µM*, USP2a inh -1%, GALK inh 7% and Coupling enz 9.
CSc1n[nH]c(NCc2ccccc2)n1 was read as USP1-UAF1 inh -12%, VDR inhibitor 6%, PLK1 PBD inh -2%, USP2a inh -1%, GALK inh -2% and Coupling enz 3.
Screening O=C(NC(=S)Nc1nc(-c2ccc(Cl)cc2)cs1)c1cccs1 returned USP1-UAF1 inh -19%, VDR inhibitor inconclusive, PLK1 PBD inh 11µM*, USP2a inh 5%, GALK inh 0% and Coupling enz -1.
`Oc1ccc(/C=N/Nc2cc(N3CCCC3)nc(N3CCCC3)n2)cc1O` gave USP1-UAF1 inh -22%, VDR inhibitor -25%, PLK1 PBD inh inconclusive, USP2a inh 2%, GALK inh 0% and Coupling enz -37*.
Screening COc1cc(NC(=O)N2c3ccccc3Sc3ccccc32)cc(OC)c1 returned USP1-UAF1 inh -15% and VDR inhibitor 5%.
For CCSc1ccccc1C(=O)n1nnc2ccccc21 the results were USP1-UAF1 inh -8%, VDR inhibitor 50µM*, PLK1 PBD inh 5.6µM*, GALK inh 3% and Coupling enz -3.
For O=C(O)c1ccc2c(c1)C(=O)N(c1cccc(C(=O)/C=C/c3ccccc3)c1)C2=O the results were USP1-UAF1 inh -10%, VDR inhibitor inconclusive, PLK1 PBD inh 42µM*, USP2a inh 3%, GALK inh 3% and Coupling enz 9.
O=C(/C=C/c1ccc(Cl)cc1)Nc1ccc(N2CCOCC2)cc1 was read as USP1-UAF1 inh -17%, VDR inhibitor inconclusive, PLK1 PBD inh 24µM*, USP2a inh 1%, GALK inh 0% and Coupling enz 4.
Screening CCCCC(=O)Nc1ncc([N+](=O)[O-])s1 returned USP1-UAF1 inh -16%, VDR inhibitor -4%, PLK1 PBD inh -8%, USP2a inh 12%, GALK inh 1% and Coupling enz 1.
CCn1cc(C(=O)OCC(=O)c2cc(C)n(-c3ccccc3F)c2C)c(=O)c2ccc(C)nc21 was read as USP1-UAF1 inh -12%, VDR inhibitor inconclusive, PLK1 PBD inh 27µM*, USP2a inh -2%, GALK inh -2% and Coupling enz 9.
Screening COc1cccc(NC(=S)/C(=C(\[O-])c2ccc(C)c([N+](=O)[O-])c2)[n+]2ccccc2)c1 returned USP1-UAF1 inh -14%, VDR inhibitor 8%, PLK1 PBD inh -27%, USP2a inh 4%, GALK inh 1% and Coupling enz -13.
`N#C/C(C(=O)Nc1ccc(Cl)cc1)=C(/S)Nc1ccccc1` gave USP1-UAF1 inh inconclusive, VDR inhibitor inconclusive, PLK1 PBD inh 3.4µM*, USP2a inh -14%, GALK inh -3% and Coupling enz 7.
`O=c1c2ccccc2nnn1CSc1nnc(C2COc3ccccc3O2)n1-c1ccccc1` (stereo unspecified) gave USP1-UAF1 inh -18%, VDR inhibitor -12%, PLK1 PBD inh -4%, USP2a inh -1%, GALK inh -2% and Coupling enz 1.
For COc1ccc(C(=S)NC2CCCCC2)cc1 the results were USP1-UAF1 inh -2%, VDR inhibitor 89µM*, PLK1 PBD inh 24µM*, USP2a inh -1%, GALK inh 3% and Coupling enz 0.
`O=C(O)CCCCCN1C(=O)/C(=C\c2cn(-c3ccccc3)nc2-c2cccs2)SC1=S` gave USP1-UAF1 inh inconclusive, VDR inhibitor -19%, PLK1 PBD inh 50%, USP2a inh -6%, GALK inh -6% and Coupling enz 8.
